Experimental data from the antibiotic and cytotoxicity screens of Wong et al. (2023).
In all, about 39,000 compounds went through this assay and about 1,500 (3.8%) were called active. This is one part of a sample in which actives are shown more often than they occur.

The compounds below were run on HSkMC (human skeletal muscle cells) (assay: cytotoxicity call (relative viability < 0.9)). Conditions: 10 µM.

Row | Compound | cytotoxicity call
1 | C[C@@H]1CN([C@@H](C)CO)C(=O)c2cc(NC(=O)Nc3ccc(C(F)(F)F)cc3)ccc2O[C@H]1CN(C)CC1CCCCC1 | active
2 | CN1CCN(C(=O)C[C@H]2CC[C@@H]3[C@H](COC[C@@H](O)CN3C(=O)Nc3ccc4c(c3)OCO4)O2)CC1 | inactive
3 | Clc1ccc(COC(Cn2ccnc2)c2ccc(Cl)cc2Cl)c(Cl)c1.O=[N+]([O-])O (stereo not drawn) | inactive
4 | CO[C@H]1O[C@H](CO)[C@@H](OC(=O)Nc2cccc(F)c2)[C@H](OC(=O)Nc2ccccc2-c2ccccc2)[C@H]1OC(=O)Nc1ccccc1-c1ccccc1 | active
5 | C[C@@H]1CN([C@H](C)CO)C(=O)c2cc(NC(=O)Nc3ccc(F)cc3)ccc2O[C@@H]1CN(C)Cc1ccc(C(=O)Nc2ccccc2N)cc1 | inactive
6 | CCCC#Cc1cnc2c(c1)C(=O)N([C@@H](C)CO)C[C@@H](C)[C@H](CN(C)S(=O)(=O)c1cccc(OC)c1)O2 | inactive
7 | C=C/C=C/[C@@H]1C(=C)CN([C@@H](Cc2ccccc2)C(=O)OC)[C@H]1[C@@H](O)CCn1cc(CCC(=O)NO)nn1 | inactive
8 | CC(C)NC(=O)Nc1ccc2c(c1)C(=O)N([C@H](C)CO)C[C@H](C)[C@H](CN(C)C(=O)Nc1cccc3ccccc13)OCCCC[C@H](C)O2 | inactive
9 | C[C@H](CCC(=O)O)[C@H]1CC[C@H]2[C@@H]3CC=C4C[C@@H](O)CC[C@]4(C)[C@H]3CC[C@]12C [3beta-HYDROXYCHOL-5-ENIC ACID ] | inactive
10 | Cn1c(=O)c(F)c(Nc2ccc(I)cc2F)c2c(=O)n(C[C@@H](O)CO)cnc21 | active
11 | C[C@@H]1CN([C@H](C)CO)C(=O)c2cc(NS(=O)(=O)c3ccc(Cl)cc3)ccc2O[C@H]1CN(C)Cc1ccc(-c2ccccc2)cc1 | active
12 | C[C@H](CO)N1C[C@H](C)[C@H](CN(C)Cc2ccc(Oc3ccccc3)cc2)Oc2ccc(NC(=O)Nc3ccc(C(F)(F)F)cc3)cc2CC1=O | active
13 | COc1ccc(S(=O)(=O)Nc2ccc3c(c2)C(=O)N([C@@H](C)CO)C[C@H](C)[C@H](CN(C)S(C)(=O)=O)OCCCC[C@@H](C)O3)cc1 | inactive
14 | COc1ccc(CN(C)C[C@H]2Oc3c(NC(=O)C4CCOCC4)cccc3C(=O)N([C@H](C)CO)C[C@@H]2C)cc1 | inactive
15 | [O-][NH2+]N1CCCCC1 | inactive
16 | C[C@@H]1CN([C@@H](C)CO)C(=O)c2cc(NC(=O)NC3CCCCC3)ccc2O[C@H]1CN(C)C(=O)Nc1cccc2ccccc12 | inactive
17 | CC(C)NC(=O)Nc1ccc2c(c1)C(=O)N([C@@H](C)CO)C[C@H](C)[C@@H](CN(C)Cc1ccc(Cl)c(Cl)c1)OCCCC[C@@H](C)O2 | inactive
18 | Cn1cnc(S(=O)(=O)N[C@H]2CC[C@@H](CC(=O)N3CCN(c4ccccc4)CC3)O[C@H]2CO)c1 | inactive
19 | CC(=O)[C@]1(O)Cc2c(O)c3c(c(O)c2[C@@H](O[C@@H]2C[C@@H](N)[C@H](O)[C@@H](C)O2)C1)C(=O)c1c(O)cccc1C3=O | active
20 | C[C@@H]1CN([C@H](C)CO)C(=O)c2cccc(NC(=O)Nc3ccc(C(F)(F)F)cc3)c2O[C@@H]1CN(C)Cc1ccccc1 | inactive

Row | Compound | cytotoxicity call
21 | C[C@H](CO)N1C[C@H](C)[C@H](CN(C)C(=O)Nc2ccc(F)cc2)Oc2ccc(NC(=O)Cn3cnnn3)cc2C1=O | inactive
22 | C[C@@H]1CCCCO[C@@H](CN(C)Cc2ccncc2)[C@H](C)CN([C@@H](C)CO)C(=O)c2cc(NS(C)(=O)=O)ccc2O1 | inactive
23 | CC(C)CCC[C@@H](C)[C@H]1CC[C@H]2[C@@H]3C[C@@H](O)[C@@]4(O)C[C@@H](O)CC[C@]4(C)[C@H]3CC[C@]12C [CHOLESTAN-3beta,5alpha,6beta-TRIOL ] | active
24 | C[C@H]1Cc2c(N)nn(C)c2NC1=O | inactive
25 | C[C@@H]1CN([C@H](C)CO)C(=O)c2cccc(NC(=O)Nc3ccc(C(F)(F)F)cc3)c2O[C@H]1CN(C)C(=O)Nc1ccc(C(F)(F)F)cc1 | inactive
26 | C[C@@H]1CCCCO[C@@H](CN(C)Cc2ccc(C(=O)O)cc2)[C@H](C)CN([C@H](C)CO)C(=O)c2cc(NC(=O)NC3CCCCC3)ccc2O1 | inactive
27 | Cc1ccc(S(=O)(=O)Nc2ccc3c(c2)C(=O)N([C@@H](C)CO)C[C@@H](C)[C@H](CN(C)CC2CCCCC2)OCCCC[C@H](C)O3)cc1 | inactive
28 | C[C@@H]1CCCCO[C@H](CN(C)S(C)(=O)=O)[C@@H](C)CN([C@@H](C)CO)C(=O)c2cc(NS(=O)(=O)c3ccccc3)ccc2O1 | inactive
29 | C[C@@H]1CN([C@H](C)CO)C(=O)Cc2cc(NC(=O)Nc3ccc(C(F)(F)F)cc3)ccc2O[C@H]1CN(C)C(=O)Nc1cccc2ccccc12 | inactive
30 | Cn1cnc(S(=O)(=O)N2C[C@H](O)COC[C@@H]3O[C@H](CC(=O)NCc4ccc(F)cc4)CC[C@H]32)c1 | inactive
31 | COc1ccc(CN(C)C[C@@H]2OCCCC[C@@H](C)Oc3ccc(NS(=O)(=O)c4ccc(OC)cc4)cc3C(=O)N([C@H](C)CO)C[C@@H]2C)cc1 | inactive
32 | O=C(O)CCCN1C(=O)c2cccc3cccc(c23)C1=O | inactive
33 | COc1oc(C(=O)NC2CCCCC2)c(-c2ccc(Cl)cc2)c1S(=O)(=O)c1ccccc1Cl | inactive
34 | COC1C(O)CC(=O)OC(C)CC=CC=CC(O)C(C)CC(CC=O)C1OC1OC(C)C(OC2CC(C)(O)C(OC(=O)CC(C)C)C(C)O2)C(N(C)C)C1O (stereo not drawn) [KITASAMYCINS [A1 shown] ] | inactive
35 | C[C@@H]1CN([C@@H](C)CO)C(=O)Cc2cc(NC(=O)CCN3CCOCC3)ccc2O[C@H]1CN(C)C(=O)NC1CCCCC1 | inactive
36 | C[C@@H]1CN([C@H](C)CO)C(=O)c2cc(C#Cc3ccccc3F)cnc2O[C@H]1CN(C)S(=O)(=O)c1ccccc1F | inactive
37 | CC(C)c1nc(/N=C/N(C)C)nc(=O)n1C | inactive
38 | Cc1ccc(S(=O)(=O)N(C)C[C@@H]2OCCCC[C@H](C)Oc3ccc(NS(=O)(=O)c4ccc(Cl)cc4)cc3C(=O)N([C@H](C)CO)C[C@@H]2C)cc1 | inactive
39 | C[C@@H]1CN([C@@H](C)CO)C(=O)Cc2cc(NS(=O)(=O)c3ccccc3)ccc2O[C@H]1CN(C)Cc1ccc(Oc2ccccc2)cc1 | inactive
40 | C[C@@H]1CN([C@@H](C)CO)C(=O)c2cccc(NC(=O)Nc3ccc(C(F)(F)F)cc3)c2O[C@H]1CN(C)Cc1ccc(C(F)(F)F)cc1 | inactive
